# According to the supplement of paper PMC10338343:
# ± gives the standard deviation.
# Experiments:
# [1] = system: MILI (PIWIL2) piRISC loaded with L1MC piRNA (26 nt); assay: pre-steady-state target cleavage rate (min^-1); guide: L1MC piRNA 5'p-UAACUAAAUACUAUGCAAGCUGUAGG; higher = faster piRNA-guided slicing of the target
# Summary of the method: (§1)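 Cleave-'n-Seq: a transcribed, DNA-blocked target RNA library (0.1 nM) was mixed with 1 nM active affinity-purified piRISC carrying one synthetic guide, with or without 500 nM GTSF1 partner protein, in HEPES–potassium acetate buffer at 33 °C for 0–8 or 0–960 min. Uncleaved targets were sequenced and normalised to depth and to weakly complementary targets. Three trials were pooled, and k3 was capped at 0.0001 min^-1. The pre-steady-state cleavage rate came from a burst-and-steady-state fit.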
# [2] = system: EfPiwi piRISC loaded with L1MC piRNA (26 nt); assay: pre-steady-state target cleavage rate (min^-1); auxiliary factor: 500 nM Ephydatia muelleri Gtsf1; guide: L1MC piRNA 5'p-UAACUAAAUACUAUGCAAGCUGUAGG; MIWI and MILI are mouse PIWI proteins and EfPiwi is from a freshwater sponge; tags in brackets are library labels; higher = faster piRNA-guided slicing of the target
# Summary of the method: as §1
# [3] = auxiliary factor: 500 nM mouse GTSF1
# [4] = auxiliary factor: none (no GTSF1)
Sequence,"pre-steady-state target cleavage rate [1, 3]",pre-steady-state target cleavage rate [2],"pre-steady-state target cleavage rate [1, 4]"
UCCUGGAACAGCUUGCAUAUUAUUUAGUUA,0.0696 ± 0.008,0.0169 ± 0.0055,–
UCCUGGUACAGCUUGCAUAGUAUUAACUUA,0.0223 ± 0.0097,0.0032 ± 0.0024,–
UCCUCCUACUCCUUGCAUAGUAUUUAGAAA,0.0907 ± 0.021,0.00457 ± 0.0022,–
UCCUGGAUGUCGAAGGAAAGUAUUUAGUUA,–,< 0.0001,< 0.0001
UCCUGGAACAGCUUGCAUAGUAUAAAGAAA,0.0192 ± 0.0088,0.00217 ± 0.0021,–
UCCUGGAACAGCUAGCAUAGUAUUUACAAA,0.0718 ± 0.019,0.00337 ± 0.0029,–
UCCUCCUACAGCUUGCAUAGUAUUUACAUA,0.177 ± 0.041,0.00441 ± 0.0028,–
UCCUCCUACAGCAUGCAUAGUAUUUAGAUA,0.176 ± 0.027,0.00452 ± 0.0019,–
UCCUGGAACUGCUUGCAUAGUAUUUUGUUA,0.101 ± 0.017,0.00426 ± 0.0026,–
UCCUGCUUCAGCUUGCAUAGUAUUUUCAAA,0.0882 ± 0.022,0.00362 ± 0.0023,–
UCCUGGUACAGCUUGCAUAGUAUUUAGGUA,0.0562 ± 0.015,0.00463 ± 0.0022,–
UCCUGGAACAGCUUGCUUAGUAUUUAGAUA,0.176 ± 0.017,0.00448 ± 0.0027,–
UCCUGGUACAGCUUGCAAAGUAUUUUGUUA,0.0563 ± 0.014,0.00296 ± 0.0029,–
UCCUGGAAGAGCUUGCAUAGAAUUUAGUUA,0.0498 ± 0.011,0.00403 ± 0.0018,–
UCCUGGAUGUCGAACCAUAGUAUUUAGGUA,–,< 0.0001,< 0.0001
UCCUCCUUCAGCUUGCAUAGAAUUUAGUUA,0.0772 ± 0.016,0.00469 ± 0.0021,–
UCCUGGAUGUGCUUGCAUAGUAUUUGAGUUA,0.123 ± 0.024,0.0118 ± 0.0069,–
UCCUCCUUCAGCUUGCAUAGUAUUUACAAA,0.13 ± 0.029,0.00379 ± 0.0027,–
UCCUGGAUGUCGAACGAUAGUGAUUUAGUUA,–,< 0.0001,< 0.0001
UCCUCCUACAGCUUGCAUUGUAUUUAGAUA,0.119 ± 0.019,0.00539 ± 0.0029,–
UCCUGCUACAGCUUGCAUAGUAUAAUGAAA,0.0499 ± 0.018,0.00473 ± 0.0032,–
UCCUGGUUCAGCUUGCAUAGUAUUUAGAAA,0.114 ± 0.022,0.00471 ± 0.003,–
UCCUGCUACUCCUUGCAUAGUAUUUACAAA,0.0669 ± 0.016,0.00249 ± 0.0023,–
UCCUCCUACAGCUUGGUUAGUAUUUAGAAA,0.081 ± 0.016,0.00231 ± 0.0022,–
UCCUCCUACAGCUUGCAAACUAUUUAGUUA,0.0393 ± 0.0078,0.00937 ± 0.0039,–
UCCUCCUACAGCUUGCAUAGUAUUAACUUA,0.0722 ± 0.018,0.00459 ± 0.0029,–

Sequence,"pre-steady-state target cleavage rate [1, 3]",pre-steady-state target cleavage rate [2],"pre-steady-state target cleavage rate [1, 4]"
UCCUGCUACAGCUUGCAUAGUAUUAAGUAA,0.172 ± 0.042,0.00315 ± 0.0016,–
UCCUGGAACAGCUUGCAUAGUAUUUACAUA,0.0382 ± 0.014,0.00316 ± 0.0025,–
UCCUGCUACAGCUUGCAUAGUAUUUUCAAA,0.137 ± 0.041,0.00277 ± 0.0021,–
UCCUGGAACAGCUUGCAUAGUAUUCUAGUUA,0.145 ± 0.032,0.00277 ± 0.0018,–
UCCUGCAACAGCUUGCAUAGUAUUUAGAAA,0.138 ± 0.026,0.00432 ± 0.0016,–
UCCUGGUACAGCUUGCACUAGUAUUUAGUUA,0.109 ± 0.027,0.00323 ± 0.0029,–
UCCUGGAACAGCUUGCAUAGUAUAUAGUAA,0.124 ± 0.022,0.00251 ± 0.0017,–
UCCUCCUACAGGUUGCAUAGUAUUUACAAA,0.052 ± 0.014,0.00321 ± 0.0024,–
UCCUGGUACAGCUUGCAUACUAUUAAGUUA,0.0468 ± 0.016,0.00282 ± 0.0022,–
UCCUCCUACAGCUUGCAUACUAUUUUGUUA,0.0272 ± 0.0077,0.00468 ± 0.0034,–
UCCUGGAUGUGCUUGCAUAGUAUUUAGAUUA,0.0647 ± 0.016,0.00327 ± 0.0022,–
UCCUGGAACAGCUUGCAUAGUAAUUAGUAA,0.108 ± 0.015,0.00418 ± 0.0019,–
UCCUGGUACUCCUUGCAUAGUAUUUAGAAA,0.0265 ± 0.01,0.00304 ± 0.0022,–
UCCUGGAACAGCUUGCAUAGUAUUAAGAAA,0.154 ± 0.045,0.00313 ± 0.0019,–
UCCUGGAUCAGCUUGCAUAGUAUUUUCAUA,0.0451 ± 0.011,0.00263 ± 0.0022,–
UCCUGGAACAGCUUGCAUAGUUUUUAGAAA,0.0191 ± 0.007,0.00413 ± 0.0021,–
UCCUGCAUCAGCUUGCAUAGUAUUUUCAAA,0.118 ± 0.029,0.00236 ± 0.0016,–
UCCUGGAUGUGCUUGCAUAGUAAUUAGAUA,0.00915 ± 0.0044,0.00395 ± 0.0024,–
UCCUGGAACAGGAUGCAUAGUAUUUACAAA,0.0486 ± 0.017,0.00226 ± 0.0018,–
UCCUGGAUCAGCUUGCACUAGUAUUUAGUUA,0.00868 ± 0.0048,0.00365 ± 0.0027,–
UCCUGCUACAGCUUGCAUAGUAAAAAGUUA,0.214 ± 0.036,0.00305 ± 0.0016,–
UCCUCCUACAGCUUGCAUAGUUAUUAGAAA,0.0109 ± 0.0053,0.00348 ± 0.0028,–
UCCUCCUUCAGCUUGCAUAGUAUUUACUUA,0.132 ± 0.023,0.00514 ± 0.0032,–
UCCUCCUACUGCUUCCAUAGUAUUUAGUUA,0.0403 ± 0.0098,0.0043 ± 0.0018,–
UCCUGGAACAGCUUGCAUAGUAUUUACAAA,0.222 ± 0.048,0.00238 ± 0.0019,–
